# Measured values from the supplement of paper PMC4466140.
# Assays:
# Assay in all cases: SPOT peptide array binding signal intensity (averaged, normalized) (arbitrary units (background-subtracted, floor 0; scale differs between SH3 domains)); higher = stronger binding of the SH3 domain to the peptide
# [1] = target: CaNbp2
# Outline: (§1)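 Cellulose membranes carried synthetic 15-mer peptides with cysteines swapped for serines. These were incubated overnight at 4°C with 10 μg/ml of GST-fused SH3 domains from four yeast species in TBS-based blocking buffer. Binding signal, detected with anti-GST antibody and quantified in Genespotter, is the normalized, background-subtracted spot intensity averaged over replicates, in arbitrary units specific to each domain.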
# [2] = target: CaRvs167
# Outline: as §1
# [3] = target: CaRvs167-3
# Outline: as §1
# [4] = target: CaSho1
# Outline: as §1
# [5] = target: CaSla1-D1-D2
# Outline: as §1
# [6] = target: CaSla1-D3
# Outline: as §1
# [7] = target: ScAbp1
# Outline: as §1
# [8] = target: ScBbc1
# Outline: as §1
# [9] = target: ScBem1-D1
# Outline: as §1
# [10] = target: ScBzz1-D1
# Outline: as §1
# [11] = target: ScBzz1-D2
# Outline: as §1
# [12] = target: ScCyk3
# Outline: as §1
# [13] = target: ScFus1
# Outline: as §1
# [14] = target: ScHof1
# Outline: as §1
# [15] = target: ScHse1
# Outline: as §1
# [16] = target: ScLsb1
# Outline: as §1
# [17] = target: ScLsb2
# Outline: as §1
# [18] = target: ScLsb3
# Outline: as §1
# [19] = target: ScLsb4
# Outline: as §1
# [20] = target: ScMyo3
# Outline: as §1
# [21] = target: ScMyo5
# Outline: as §1
# [22] = target: ScNbp2
# Outline: as §1
# [23] = target: ScPex13
# Outline: as §1
# [24] = target: ScRvs167
# Outline: as §1
# [25] = target: ScSho1
# Outline: as §1
# [26] = target: ScSla1-D1-D2
# Outline: as §1
# [27] = target: ScSla1-D3
# Outline: as §1
# [28] = target: SpAbp1-D1
# Outline: as §1
# [29] = target: SpBbc1
# Outline: as §1
# [30] = target: SpBzz1-D1
# Outline: as §1
# [31] = target: SpBzz1-D2
# Outline: as §1
# [32] = target: SpCyk3
# Outline: as §1
# [33] = target: SpHof1
# Outline: as §1
# [34] = target: SpHof1-2
# Outline: as §1
# [35] = target: SpHof1-3
# Outline: as §1
# [36] = target: SpHse1
# Outline: as §1
# [37] = target: SpLsb1
# Outline: as §1
# [38] = target: SpLsb4
# Outline: as §1
# [39] = target: SpMyo1
# Outline: as §1
# [40] = target: SpNbp2
# Outline: as §1
# [41] = target: SpPex13
# Outline: as §1
# [42] = target: SpRvs167
# Outline: as §1
# [43] = target: SpSla1-D1-D2
# Outline: as §1
# [44] = target: SpSla1-D3
# Outline: as §1
# [45] = target: AgAbp1
# Outline: as §1
# [46] = target: AgBbc1
# Outline: as §1
# [47] = target: AgBem1-D1
# Outline: as §1
# [48] = target: AgBzz1-D1
# Outline: as §1
# [49] = target: AgBzz1-D2
# Outline: as §1
# [50] = target: AgCyk3
# Outline: as §1
# [51] = target: AgFus1
# Outline: as §1
# [52] = target: AgHof1
# Outline: as §1
# [53] = target: AgHse1
# Outline: as §1
# [54] = target: AgLsb1
# Outline: as §1
# [55] = target: AgLsb4
# Outline: as §1
# [56] = target: AgMyo5
# Outline: as §1
# [57] = target: AgNbp2
# Outline: as §1
# [58] = target: AgRvs167
# Outline: as §1
# [59] = target: AgSho1
# Outline: as §1
# [60] = target: AgSla1-D1-D2
# Outline: as §1
# [61] = target: AgSla1-D3
# Outline: as §1
# [62] = target: CaAbp1-D1
# Outline: as §1
# [63] = target: CaAbp1-D2
# Outline: as §1
# [64] = target: CaBbc1
# Outline: as §1
# [65] = target: CaBem1-D1
# Outline: as §1
# [66] = target: CaBzz1-D1
# Outline: as §1
# [67] = target: CaBzz1-D2
# Outline: as §1
# [68] = target: CaCyk3
# Outline: as §1
# [69] = target: CaFus1
# Outline: as §1
# [70] = target: CaHof1
# Outline: as §1
# [71] = target: CaHse1
# Outline: as §1
# [72] = target: CaLsb1
# Outline: as §1
# [73] = target: CaLsb4
# Outline: as §1
# [74] = target: CaMyo5
# Outline: as §1
binder,measurement,setting,value
GAGERPRLVPRPINV,SPOT peptide array binding signal intensity,[1],≤ 0
same,SPOT peptide array binding signal intensity,[2],3.5
same,SPOT peptide array binding signal intensity,[3],≤ 0
same,SPOT peptide array binding signal intensity,[4],21
same,SPOT peptide array binding signal intensity,[5],15.5
same,SPOT peptide array binding signal intensity,[6],0.75
same,SPOT peptide array binding signal intensity,[7],10
same,SPOT peptide array binding signal intensity,[8],29.5
same,SPOT peptide array binding signal intensity,[9],≤ 0
same,SPOT peptide array binding signal intensity,[10],13
same,SPOT peptide array binding signal intensity,[11],44.5
same,SPOT peptide array binding signal intensity,[12],53
same,SPOT peptide array binding signal intensity,[13],≤ 0
same,SPOT peptide array binding signal intensity,[14],3.25
same,SPOT peptide array binding signal intensity,[15],4.5
same,SPOT peptide array binding signal intensity,[16],98.2
same,SPOT peptide array binding signal intensity,[17],4.5
same,SPOT peptide array binding signal intensity,[18],531
same,SPOT peptide array binding signal intensity,[19],20
same,SPOT peptide array binding signal intensity,[20],47.5
same,SPOT peptide array binding signal intensity,[21],4
same,SPOT peptide array binding signal intensity,[22],8
same,SPOT peptide array binding signal intensity,[23],1
same,SPOT peptide array binding signal intensity,[24],91.3
same,SPOT peptide array binding signal intensity,[25],13.5
same,SPOT peptide array binding signal intensity,[26],25.5
same,SPOT peptide array binding signal intensity,[27],20
same,SPOT peptide array binding signal intensity,[28],11
same,SPOT peptide array binding signal intensity,[29],22.8
same,SPOT peptide array binding signal intensity,[30],384
same,SPOT peptide array binding signal intensity,[31],0.75
same,SPOT peptide array binding signal intensity,[32],8
same,SPOT peptide array binding signal intensity,[33],5.5
same,SPOT peptide array binding signal intensity,[34],6
same,SPOT peptide array binding signal intensity,[35],5.75
same,SPOT peptide array binding signal intensity,[36],≤ 0
same,SPOT peptide array binding signal intensity,[37],410
same,SPOT peptide array binding signal intensity,[38],740
same,SPOT peptide array binding signal intensity,[39],4.75
same,SPOT peptide array binding signal intensity,[40],≤ 0
same,SPOT peptide array binding signal intensity,[41],≤ 0
same,SPOT peptide array binding signal intensity,[42],6.67
same,SPOT peptide array binding signal intensity,[43],4
same,SPOT peptide array binding signal intensity,[44],1
KTRLRPAFIQQLWSS,SPOT peptide array binding signal intensity,[45],12
same,SPOT peptide array binding signal intensity,[46],18.8
same,SPOT peptide array binding signal intensity,[47],181
same,SPOT peptide array binding signal intensity,[48],82.5
same,SPOT peptide array binding signal intensity,[49],32.5
same,SPOT peptide array binding signal intensity,[50],1
same,SPOT peptide array binding signal intensity,[51],286
same,SPOT peptide array binding signal intensity,[52],45.5
same,SPOT peptide array binding signal intensity,[53],630
same,SPOT peptide array binding signal intensity,[54],1
same,SPOT peptide array binding signal intensity,[55],29.5
same,SPOT peptide array binding signal intensity,[56],3
same,SPOT peptide array binding signal intensity,[57],94.5
same,SPOT peptide array binding signal intensity,[58],2.83
same,SPOT peptide array binding signal intensity,[59],12
same,SPOT peptide array binding signal intensity,[60],18
same,SPOT peptide array binding signal intensity,[61],19.8
same,SPOT peptide array binding signal intensity,[62],130
same,SPOT peptide array binding signal intensity,[63],38.5
same,SPOT peptide array binding signal intensity,[64],82.5
same,SPOT peptide array binding signal intensity,[65],46
same,SPOT peptide array binding signal intensity,[66],58.5
same,SPOT peptide array binding signal intensity,[67],59
same,SPOT peptide array binding signal intensity,[68],6
same,SPOT peptide array binding signal intensity,[69],912
same,SPOT peptide array binding signal intensity,[70],2
same,SPOT peptide array binding signal intensity,[71],10.8
same,SPOT peptide array binding signal intensity,[72],0.5
same,SPOT peptide array binding signal intensity,[73],14
same,SPOT peptide array binding signal intensity,[74],4
same,SPOT peptide array binding signal intensity,[1],338
same,SPOT peptide array binding signal intensity,[2],17.3
same,SPOT peptide array binding signal intensity,[3],2
same,SPOT peptide array binding signal intensity,[4],338
same,SPOT peptide array binding signal intensity,[5],≤ 0
same,SPOT peptide array binding signal intensity,[6],9.5
same,SPOT peptide array binding signal intensity,[7],17
same,SPOT peptide array binding signal intensity,[8],6.25
same,SPOT peptide array binding signal intensity,[9],60
same,SPOT peptide array binding signal intensity,[10],29.5
same,SPOT peptide array binding signal intensity,[11],82.5
same,SPOT peptide array binding signal intensity,[12],47
same,SPOT peptide array binding signal intensity,[13],170
same,SPOT peptide array binding signal intensity,[14],5.75
same,SPOT peptide array binding signal intensity,[15],1510
same,SPOT peptide array binding signal intensity,[16],≤ 0
same,SPOT peptide array binding signal intensity,[17],≤ 0
same,SPOT peptide array binding signal intensity,[18],74.5
same,SPOT peptide array binding signal intensity,[19],1.5
same,SPOT peptide array binding signal intensity,[20],10
same,SPOT peptide array binding signal intensity,[21],3.5
same,SPOT peptide array binding signal intensity,[22],121
same,SPOT peptide array binding signal intensity,[23],6.25
same,SPOT peptide array binding signal intensity,[24],13
same,SPOT peptide array binding signal intensity,[25],431
same,SPOT peptide array binding signal intensity,[26],36
same,SPOT peptide array binding signal intensity,[27],27.5
same,SPOT peptide array binding signal intensity,[28],54.5
same,SPOT peptide array binding signal intensity,[29],4
same,SPOT peptide array binding signal intensity,[30],170
